# Screening results deposited in PubChem BioAssay by National Center for Advancing Translational Sciences (NCATS).
# Shown are actives, neighbours in structure and some others; about 7.9% of the full set was active somewhere.
# HCMV inh: qHTS Assay for inhibitors of the human cytomegalovirus (HCMV); HFF cells, HCMV-luciferase reporter, 72 h; stronger effect = lower value; activity change, negative = inhibition, % at 57.5 µM; 410,000 compounds, 4.5% hits; AID 1259415, 2018; in the data active = activity change below about -60%; inconclusive = no clear call, values can overlap the other calls; inactive = above about -39%
#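 Steps: HFFs plated, 16 h 37C; compounds added; HCMV-luciferase added to MOI 1 PFU/cell; 72 h 37C; OneGlo reagent, 5 min room temperature; luminescence read, normalized to controls.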
# FMDV antiviral: High Throughput Screening for Foot and Mouth Disease Virus Antivirals; FMDV antiviral cell-based qHTS; Potency, µM (top dose mostly 57.9 µM), for inactives: top-dose activity change, negative = inhibition, hits mostly inhibitors; 410,000 compounds, 1.2% hits; calls by dose curve; tested in HEK293T cells; also: read-out not given here; potency is read from the fitted curve at half-maximal effect; nearly all actives have a fitted effect of over 45% in size
# Lassa entry inh: qHTS for Inhibitors of binding or entry into cells for Lassa Virus | Potency, µM (doses to about 37.9 µM), inactives show top-dose activity change, negative = inhibition, usual class: inhibitors | Lassa virus pseudotype entry inhibition, cell reporter | 300,000 compounds, 1.2% hits; calls by dose curve; tested in HEK293 cells; also: potency is read from the fitted curve at half-maximal effect; nearly all actives have a fitted effect of over 50% in size
# HCV inh: qHTS Assay for Inhibitors of Hepatitis C Virus (HCV). 340,000 compounds, 3.4% hits. Huh7.5.1 HCVcc-Cre infection, luciferase reporter, 44 h. Potency, µM (top dose mostly 41.8 µM), without a hit: at the top dose activity change, negative = inhibition, most hits filed as inhibitors; active = well fitted inhibition curve with a large enough effect; inconclusive = small, poorly fitted or top-dose-only effect, or another doubt; inactive = no such curve, though single readings can be large or run the other way; also: potency is read from the fitted curve at half-maximal effect
#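 After 44 h co-culture of compound, cells and HCVcc-Cre (~0.5 moi), substrate is added for 15 min at room temperature and luciferase measured over 15 sec. Cells were seeded at 1,000/well and pre-cultured 4 h.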
# Marburg entry inh: qHTS for inhibitors of binding or entry into cells for Marburg Virus. Marburg virus pseudotyped entry inhibition, cell reporter. Potency, µM (doses to about 37.8 µM), inactives show at the top dose activity change, negative = inhibition, hits mostly inhibitors. 300,000 compounds, 1.8% hits. AID 540276, 2011; calls by dose curve; tested in HEK293 cells; also: potency is read from the fitted curve at half-maximal effect
# Numbers without * were called inactive; ? = inconclusive; · = no result given; ! = repeats disagree; [ ] = remark or other dose. % is scaled to controls: 0 for no effect and ±100 for the full control effect.
SMILES,HCMV inh,FMDV antiviral,Lassa entry inh,HCV inh,Marburg entry inh
Cc1nc2c(-c3ccc(Cl)cc3)cnn2c(N)c1-c1ccc(F)cc1,?,0.794µM*,·,-3.3%,·
Cc1cc(Br)c2[nH]cc(CCNC(=O)c3ccco3)c2c1,-35.3,-20.9%,·,12.6µM*,·
CN(CC(=O)Nc1ccc(F)c(Cl)c1)S(=O)(=O)c1ccc2c(c1)n(C)c(=O)c(=O)n2C,0.0,-14.2%,·,-19.9%,·
Cc1ccc(C(=O)NCc2ccc(F)cc2)cc1NC(=O)c1nsc2ccccc12,-13.8,-0.5%,?,·,·
COc1cccc(N2CCN(C(=O)c3ccc(CS(=O)c4cccc(Cl)c4)o3)CC2)c1 (stereo not drawn),-69.5*,-22.4%,-24.9%[46.1 µM],·,·
COc1ccc2[nH]c(CN3CCC(CO)(CCOc4ccccc4)CC3)c(C)c2c1,?,-24.9%,?,10µM*,?
CCCn1c(NC(=O)c2cccc(C)c2C)nc2ccccc21,·,34.6%,-23.8%,11.2µM*,?
Cc1ccc(S(=O)(=O)NCCN2CCOCC2)s1,-67.0*,9.5%,·,-4.7%,·
CN(C)c1ncc2nc(-c3ccc(F)cc3)c(=O)n(C3CC3)c2n1,·,7.8%,·,·,·
CC1CN(N=Cc2ccc([N+](=O)[O-])o2)C(=N)O1 (stereo not drawn),?,0.1%,?,?,?
Cc1ccccc1NC1=C/C(=N\S(=O)(=O)c2cccs2)c2ccccc2C1=O,-106.2*,10µM*,?,3.55µM*,3.66µM*
Cc1cc(NC(=O)OC(C)(C)C)c(-n2nnnc2C(C(=O)c2ccc3c(c2)OCO3)N2CCCCC2)cc1C (stereo not drawn),-8.3,·,·,·,·
COC(=O)CSc1nc2sc3c(c2c(=O)n1-c1ccccc1C)CC(C)(C)OC3,10.0,-7.5%,14.7%[46.1 µM],·,25.5%[46.1 µM]
CS(=O)(=O)N(Cc1ccccc1)c1ccc(C(=O)Nc2ccc(Cl)cc2)cc1,-87.7*,?,?,·,·
CCOc1ccc(C2c3c(oc4ccc(C)cc4c3=O)C(=O)N2CCCN2CCOCC2)cc1 (stereo not drawn),2.2,16.9%,14.1%[46.1 µM],·,·
O=C(c1ccc2c(=O)n(Cc3ccc(Cl)cc3)c(=S)[nH]c2c1)N1CCOCC1,-65.0*,?,?,-4.8%,-16.0%[46.1 µM]
O=C1C(=C(c2ccccc2)N2CCOCC2)Cc2ccccc21,-99.0*,8.91µM*,·,·,·
CCOC(=O)CCCNC(=O)N[C@H]1CC[C@@]23CCCN2C(=O)CCC[C@H]3C1Cc1ccccc1 (stereo partly drawn),-5.2,·,·,·,·
C[C@H](CO)N1C[C@H](C)[C@H](CN(C)S(=O)(=O)c2ccc(Cl)cc2)OCc2ccccc2-c2c(n(C)c3ccccc23)C1=O,-67.9*,-14.9%,·,·,·
COc1ccc(CNC(=O)CCS(=O)(=O)c2cc3c(cc2Cl)NC(=O)CO3)cc1,-16.9,-11.0%,?,3.4%,4.0%[46.1 µM]
COc1ccccc1N1CCN(C(=O)c2c(-c3ccccc3Cl)noc2C)CC1,4.9,?,?,11.2µM*,?
Cc1ccc(-c2cc(C(F)F)n3ncc(C(=O)N4CCCc5ccccc54)c3n2)cc1,8.6,-17.1%,2.5%,4.9%,?
CCOc1ccc(NC(=O)Cn2cc(S(=O)(=O)N3CCN(c4ccccc4F)CC3)c3ccccc3c2=O)cc1,-2.4,13.0%,-2.7%[46.1 µM],·,0.9%[46.1 µM]
CCNc1nc(NCC)n2c(SC(C(=O)Nc3cc(Cl)cc(Cl)c3)c3ccccc3)nnc2n1 (stereo not drawn),-101.0*,-0.6%,-2.3%,?,20.9%
CC(N)C(=O)c1ccco1 (stereo not drawn),-68.4*,-18.0%,-0.1%,1.2%,26.5%
SMILES,HCMV inh,FMDV antiviral,Lassa entry inh,HCV inh,Marburg entry inh
CCc1ccccc1S(=O)(=O)Cc1ccc(C(=O)NCCc2ccc(C)cc2)o1,-31.2,-4.5%,?,·,?
O=C(CCN1CCC2CCC(C2)C1)c1ccccc1 (stereo not drawn),-21.2,?,13.9%,16.1%,1.0%
CN(C)c1ccc(C(=C2C=CC(=[N+](C)C)C=C2)c2ccc(N(C)C)cc2)cc1,·,17.8µM*,·,·,·
CSc1nc(N2CCOCC2)c2ccccc2n1,-35.0,3.4%,-2.6%,10µM*,2.7%
CCN(CC)CCOc1ccc(Br)cc1,?,·,0.8%,?,3.0%
Cc1cccnc1-c1cccc2c1OC(CNC(=O)Cn1cncn1)C2 (stereo not drawn),·,0.2%,·,·,·
CCN1C(=O)CC(CC(=O)N2CCCCC2c2nccs2)(c2ccccc2C)C1=O (stereo not drawn),·,-11.3%,·,·,·
CN(C)CCCN(C(=O)CCc1ccccc1)c1nc2ccc(Br)cc2s1,0.0,25.1µM*,?,-24.4%,?
COc1cccc(CNCc2ccco2)c1O,-10.7,9.5%,2.1%[46.1 µM],29.7%,12.7%[46.1 µM]
C[C@@H]1C[C@@H](CC(=O)NCC2Cc3cccc(-c4ccncc4)c3O2)NC(=S)N1 (stereo partly drawn),·,8.0%,·,·,·
CCCCCn1c(=O)[nH]c2cc(C(=O)N3CCN(Cc4ccc5c(c4)OCO5)CC3)ccc2c1=O,-76.3*,?,?,2.82µM*,?
CCN(c1ccccc1)S(=O)(=O)c1cc(NC(=O)Nc2ccccc2C#N)ccc1Cl,-68.5*,?,-1.7%,?,15.8%
CCCOCc1ccc(O)c2ncccc12,-103.7*,-17.6%,?,5.62µM*,?
COc1ccc(NC(=O)COc2ccc3c(C)cc(=O)oc3c2)cc1S(=O)(=O)N1CCCCC1,-13.0,-10.2%,8.7%,-18.3%,-25.5%[46.1 µM]
Cc1occc1C(=O)Nc1cccc(-c2nc(CNC(=O)c3cc(-c4ccccc4)n[nH]3)c(C)o2)c1,·,-0.6%,·,·,·
Cc1ccc(NC(=O)CNC(=O)C2CCCCC2)nc1,5.4,3.4%,4.0%,-1.1%,-1.5%[46.1 µM]
COc1cccc(C(=O)N2CCC(C(=O)NCc3ccco3)CC2)c1,22.4,-0.8%,12.7%,8.9%,24.6%[46.1 µM]
CN1Cc2c(N3CCOCC3)nc(SCc3ccccc3)c(C#N)c2CC1(C)C,-21.3,-10.9%,-2.1%,10µM*,?
COc1ccc(O)c(C=Nc2cc(NC(C)=O)c(Cl)cc2Cl)c1,-102.4*,10.5%,?,-4.4%,-23.6%
CCOc1nc(Nc2ccc(F)cc2)nc(N2CCN(c3ccc(OC)cc3)CC2)n1,?,?,-28.8%,-19.7%,-3.8%
